Hit rate of the full screen: of about 1,200 compounds, about 150 (12%) were called active.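 How the source made its calls: active means ratio at least 3 SD above the weak peptide control, stable starting fluorescence, no direct agonism earlier; inactive means the rest.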 This excerpt belongs to a sample that is enriched for actives.
Target: Mas-related G-protein coupled receptor member X1 (Homo sapiens) (UniProt Q96LB2)
Experiment: MrgX1 positive allosteric modulators, duplicate retest, confirmation, HEK293 cells, Fluo-4 calcium flux (AID 602413);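 further: compound followed by low BAM8-22 agonist challenge near EC20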
Settings: MrgX1-HEK293, Fluo-4 calcium fluorescence, FDSS; at 10 µM; hits give high values

Mas-related G-protein coupled receptor member X1 (Homo sapiens), sequence (Q96LB2 whole entry, looked up): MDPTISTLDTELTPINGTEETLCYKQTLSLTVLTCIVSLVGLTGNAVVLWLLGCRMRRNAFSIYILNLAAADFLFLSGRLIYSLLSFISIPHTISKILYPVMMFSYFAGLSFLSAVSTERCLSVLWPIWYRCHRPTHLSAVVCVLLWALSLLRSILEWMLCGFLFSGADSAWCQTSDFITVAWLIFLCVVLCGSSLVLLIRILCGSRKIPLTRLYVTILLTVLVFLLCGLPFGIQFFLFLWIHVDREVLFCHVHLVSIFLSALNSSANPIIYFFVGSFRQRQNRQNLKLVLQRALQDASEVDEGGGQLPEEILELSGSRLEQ

SMILES	activation (ratio percentage)
C=CCN1C(=O)C2(C(C(=O)OCC)=C(N)Oc3c2c(=O)oc2ccccc32)c2ccccc21 (stereo unspecified)	29.5% (active)

Reference: PubChem BioAssay AID602413 (Johns Hopkins Ion Channel Center, 2012)
